Test results: PubChem BioAssay AID1159580 (chemical genetic matrix, 2015)
The whole screen tested about 5,500 compounds, of which about 2,000 (36%) were called active. Roughly 18% stayed inconclusive and do not appear here. No stated cut-off is given here; in the data, active means normalized growth mostly below about 0.91 (no sharp cut-off); inconclusive means no clear call, values can overlap the other calls; inactive means mostly above about 0.92. The list shows a part of the results.

Assay: chemical genetic growth profiling, strain panel (AID 1159580);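 further: tested at 20 µM; growth read once vehicle control cultures reached saturation at 30 °C; 1 = growth at the plate median or of vehicle wells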
Conditions: growth OD

Measured: normalized growth

CO[C@H]1C[C@H](O[C@H]2[C@H](C)[C@@H](OC3O[C@H](C)C[C@H](N(C)C)[C@H]3O)[C@@H](C)C[C@]3(CO3)C(=O)[C@H](C)[C@@H](O)[C@@H](C)[C@@H](C)OC(=O)[C@@H]2C)O[C@@H](C)[C@@H]1O (some centres not stated)
inactive: S. cerevisiae deletion strains, locus YJR075W, strain HOC1, stronger effect = lower value 1.01 | S. cerevisiae deletion strains, locus YKL009W, strain mrt4, stronger effect = lower value 1 | S. cerevisiae deletion strains, locus YKL068W, stronger effect = lower value 1 | S. cerevisiae deletion strains, locus YKL085W, strain MDH1 (second series), stronger effect = lower value 0.992 | S. cerevisiae deletion strains, locus YKL085W, strain MDH1, stronger effect = lower value 0.992 | S. cerevisiae deletion strains, locus YKL160W, strain elf1, stronger effect = lower value 1.06 | S. cerevisiae deletion strains, locus YKL190W, strain CNB1, stronger effect = lower value 1 | S. cerevisiae deletion strains, locus YKR001C, strain vps1, stronger effect = lower value 1.02 | S. cerevisiae deletion strains, locus YKR026C, strain gcn3, stronger effect = lower value 1 | S. cerevisiae deletion strains, locus YKR091W, strain srl3, stronger effect = lower value 1 | S. cerevisiae deletion strains, locus YLL001W, strain dnm1, stronger effect = lower value 1.06 | S. cerevisiae deletion strains, locus YLL026W, stronger effect = lower value 1 | S. cerevisiae deletion strains, locus YLL041C, strain sdh2, stronger effect = lower value 1 | S. cerevisiae deletion strains, locus YLR027C, strain aat2, stronger effect = lower value 1.01 | S. cerevisiae deletion strains, locus YLR039C, strain RIC1, stronger effect = lower value 1.03 | S. cerevisiae deletion strains, locus YLR058C, strain SHM2, stronger effect = lower value 1.01 | S. cerevisiae deletion strains, locus YLR102C, strain apc9, stronger effect = lower value 0.984 | S. cerevisiae deletion strains, locus YLR113W, strain HOG1, stronger effect = lower value 0.995 | S. cerevisiae deletion strains, locus YLR221C, strain rsa3, stronger effect = lower value 1.03 | S. cerevisiae deletion strains, locus YLR258W, strain gsy2, stronger effect = lower value 1.03 | S. cerevisiae deletion strains, locus YLR262C, strain YPT6 (second series), stronger effect = lower value 1.02 | S. cerevisiae deletion strains, locus YLR262C, strain YPT6, stronger effect = lower value 0.956 | S. cerevisiae deletion strains, locus YLR268W, strain sec22, stronger effect = lower value 1.05 | S. cerevisiae deletion strains, locus YLR320W, strain mms22, stronger effect = lower value 1.07 | S. cerevisiae deletion strains, locus YLR330W, strain CHS5, stronger effect = lower value 1.01 | S. cerevisiae deletion strains, locus YLR342W, strain FKS1 (second series), stronger effect = lower value 1.01 | S. cerevisiae deletion strains, locus YLR342W, strain FKS1, stronger effect = lower value 1.01 | S. cerevisiae deletion strains, locus YLR357W, strain rsc2, stronger effect = lower value 1.05 | S. cerevisiae deletion strains, locus YLR370C, strain arc18, stronger effect = lower value 0.991 | S. cerevisiae deletion strains, locus YLR371W, strain rom2, stronger effect = lower value 0.985 | S. cerevisiae deletion strains, locus YLR384C, strain iki3, stronger effect = lower value 1 | S. cerevisiae deletion strains, locus YLR418C, strain cdc73, stronger effect = lower value 1.03 | S. cerevisiae deletion strains, locus YML016C, strain PPZ1, stronger effect = lower value 1 | S. cerevisiae deletion strains, locus YML032C, strain rad52, stronger effect = lower value 1.01 | S. cerevisiae deletion strains, locus YML120C, strain ndi1, stronger effect = lower value 1.02 | S. cerevisiae deletion strains, locus YML124C, strain tub3, stronger effect = lower value 1 | S. cerevisiae deletion strains, locus YMR058W, strain fet3, stronger effect = lower value 1.01 | S. cerevisiae deletion strains, locus YMR078C, strain ctf18, stronger effect = lower value 0.996 | S. cerevisiae deletion strains, locus YMR125W, strain sto1, stronger effect = lower value 1.07 | S. cerevisiae deletion strains, locus YMR129W, stronger effect = lower value 0.997 | S. cerevisiae deletion strains, locus YMR205C, strain PFK2, stronger effect = lower value 1.05 | S. cerevisiae deletion strains, locus YMR223W, strain ubp8, stronger effect = lower value 1 | S. cerevisiae deletion strains, locus YMR231W, strain pep5, stronger effect = lower value 1 | S. cerevisiae deletion strains, locus YMR263W, strain SAP30, stronger effect = lower value 1.02 | S. cerevisiae deletion strains, locus YMR307W, strain GAS1, stronger effect = lower value 0.983 | S. cerevisiae deletion strains, locus YNL067W, strain RPL9B, stronger effect = lower value 1.02 | S. cerevisiae deletion strains, locus YNL071W, strain lat1, stronger effect = lower value 1.01 | S. cerevisiae deletion strains, locus YNL128W, strain TEP1, stronger effect = lower value 1.01 | S. cerevisiae deletion strains, locus YNL153C, strain GIM3, stronger effect = lower value 1.01 | S. cerevisiae deletion strains, locus YNL183C, strain NPR1, stronger effect = lower value 0.962 | S. cerevisiae deletion strains, locus YNL209W, strain ssb2, stronger effect = lower value 1.01 | S. cerevisiae deletion strains, locus YNL233W, strain BNI4, stronger effect = lower value 1.02 | S. cerevisiae deletion strains, locus YNL248C, strain rpa49, stronger effect = lower value 1.09 | S. cerevisiae deletion strains, locus YNL250W, strain rad50, stronger effect = lower value 1.01 | S. cerevisiae deletion strains, locus YNL271C, strain bni1, stronger effect = lower value 1.01 | S. cerevisiae deletion strains, locus YNL298W, strain CLA4, stronger effect = lower value 1.01 | S. cerevisiae deletion strains, locus YNL307C, strain MCK1, stronger effect = lower value 0.982 | S. cerevisiae deletion strains, locus YNL322C, strain KRE1 (second series), stronger effect = lower value 1.02 | S. cerevisiae deletion strains, locus YNL322C, strain KRE1, stronger effect = lower value 1.01 | S. cerevisiae deletion strains, locus YNR049C, strain mso1, stronger effect = lower value 0.997 | S. cerevisiae deletion strains, locus YNR052C, strain pop2, stronger effect = lower value 0.99 | S. cerevisiae deletion strains, locus YOL006C, strain TOP1, stronger effect = lower value 1.03 | S. cerevisiae deletion strains, locus YOL012C, strain htz1 1.14 | S. cerevisiae deletion strains, locus YOL147C, strain pex11, stronger effect = lower value 0.996 | S. cerevisiae deletion strains, locus YOR001W, strain rrp6, stronger effect = lower value 0.974 | S. cerevisiae deletion strains, locus YOR061W, strain CKA2, stronger effect = lower value 1 | S. cerevisiae deletion strains, locus YOR069W, strain VPS5, stronger effect = lower value 1.01 | S. cerevisiae deletion strains, locus YOR070C, strain gyp1, stronger effect = lower value 0.999 | S. cerevisiae deletion strains, locus YOR080W, strain dia2, stronger effect = lower value 0.988 | S. cerevisiae deletion strains, locus YOR083W, strain WHI5, stronger effect = lower value 1.07 | S. cerevisiae deletion strains, locus YOR106W, strain vam3, stronger effect = lower value 1.08 | S. cerevisiae deletion strains, locus YOR136W, strain idh2, stronger effect = lower value 1.01 | S. cerevisiae deletion strains, locus YOR144C, strain elg1, stronger effect = lower value 1 | S. cerevisiae deletion strains, locus YOR184W, strain ser1, stronger effect = lower value 1.01 | S. cerevisiae deletion strains, locus YOR231W, strain MKK1, stronger effect = lower value 1 | S. cerevisiae deletion strains, locus YOR265W, strain rbl2, stronger effect = lower value 1 | S. cerevisiae deletion strains, locus YOR270C, strain vph1, stronger effect = lower value 1.03 | S. cerevisiae deletion strains, locus YOR290C, strain snf2, stronger effect = lower value 1.03 | S. cerevisiae deletion strains, locus YOR316C, strain cot1, stronger effect = lower value 0.985 | S. cerevisiae deletion strains, locus YPL051W, strain arl3, stronger effect = lower value 1.04 | S. cerevisiae deletion strains, locus YPL055C, strain LGE1, stronger effect = lower value 1.05 | S. cerevisiae deletion strains, locus YPL078C, strain atp4, stronger effect = lower value 1.06 | S. cerevisiae deletion strains, locus YPL106C, strain sse1, stronger effect = lower value 1.03 | S. cerevisiae deletion strains, locus YPL240C, strain hsp82, stronger effect = lower value 1 | S. cerevisiae deletion strains, locus YPL241C, strain CIN2, stronger effect = lower value 1 | S. cerevisiae deletion strains, locus YPL256C, strain CLN2, stronger effect = lower value 0.982 | S. cerevisiae deletion strains, locus YPR119W, strain clb2, stronger effect = lower value 0.99 | S. cerevisiae deletion strains, locus YPR141C, strain kar3, stronger effect = lower value 1.01 | S. cerevisiae deletion strains, locus YPR163C, strain tif3, stronger effect = lower value 0.989 | S. cerevisiae deletion strains, locus YPR167C, strain met16, stronger effect = lower value 1 | S. cerevisiae deletion strains, strain wtn01, stronger effect = lower value 1.03 | S. cerevisiae strains, strain wild type, stronger effect = lower value 1
